{
  "source": "PubChem BioAssay (NCATS)",
  "note": "Results filed as inconclusive are left out. Activity calls are given as the source filed them. The call rests on the fitted dose curve; in most records, active means well fitted curve in the direction sought with a large enough effect; inconclusive means small, poorly fitted or top-dose-only effect, or another doubt; inactive means no such curve, though single readings can be large; an effect the other way counts as inactive or inconclusive.",
  "data": [
    {"assay": "qHTS of pediatric cancer cell lines to identify multiple opportunities for drug repurposing: Primary screen for LAN-5 cells (AID 1347100);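 further: plate controls were DMSO neutral control for no effect and bortezomib positive control for full effect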", "settings": "LAN-5 neuroblastoma viability, CellTiter-Glo luminescence, 48 h; series mostly up to 46 µM; activity change, negative = cytotoxic: at the top concentration", "procedure,_shortened": "(§1)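 Cells (500-1,000/well) rested 5 h, then received compounds for 48 h; metabolically active cells were measured by CellTiter-Glo luminescence. Final concentrations spanned up to 46 µM (MIPE, 11-point) or 0.59 nM-46 µM (NPC, 8-point) in primary screens, 11-point in follow-ups.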", "values": [
      {"smiles": "C[N+](C)(C)CCOC(=O)CCC(=O)OCC[N+](C)(C)C", "activity change, negative = cytotoxic": "7.47% (inactive)"},
      {"smiles": "C[C@]12C=CC(=O)C=C1CC[C@H]1[C@@H]3C[C@@H](O)[C@](O)(C(=O)CO)[C@@]3(C)C[C@H](O)[C@@]12F", "activity change, negative = cytotoxic": "3.65% (inactive)"},
      {"smiles": "CC(=O)OCC1=C(C(=O)O)N2C(=O)[C@@H](NC(=O)Cc3cccs3)[C@H]2SC1", "activity change, negative = cytotoxic": "30.4% (inactive)"},
      {"smiles": "CC(C)NNC(=O)c1ccncc1", "activity change, negative = cytotoxic": "20.5% (inactive)"},
      {"smiles": "CCN(CC)CCNC(=O)c1cc(S(C)(=O)=O)ccc1OC", "activity change, negative = cytotoxic": "28.1% (inactive)"},
      {"smiles": "O=C(O)CN(CCOCCOCCN(CC(=O)O)CC(=O)O)CC(=O)O", "activity change, negative = cytotoxic": "27.7% [at 0.597 µM] (inactive)"},
      {"smiles": "Cc1cccc(C)c1NC(=O)C(C)N", "note": "(stereo not given)", "activity change, negative = cytotoxic": "7.92% (inactive)"},
      {"smiles": "CSc1ccc(C(=O)c2[nH]c(=O)[nH]c2C)cc1", "activity change, negative = cytotoxic": "8.06% (inactive)"},
      {"smiles": "C[N+](C)(C)CCCCCCCCCC[N+](C)(C)C", "activity change, negative = cytotoxic": "8.07% (inactive)"},
      {"smiles": "Cc1nnc(SCC2=C(C(=O)O)N3C(=O)[C@@H](NC(=O)Cn4cnnn4)[C@H]3SC2)s1", "activity change, negative = cytotoxic": "0.0841% (inactive)"},
      {"smiles": "NC(=O)N1c2ccccc2C=Cc2ccccc21", "activity change, negative = cytotoxic": "22.2% (inactive)"},
      {"smiles": "CC(C(=O)O)c1ccc(CC2CCCC2=O)cc1", "note": "(stereo not given)", "activity change, negative = cytotoxic": "6.18% (inactive)"},
      {"smiles": "CCn1ccnc1CC1COc2ccccc2O1", "note": "(stereo not given)", "activity change, negative = cytotoxic": "10.3% (inactive)"},
      {"smiles": "COc1ccc([C@@H]2Sc3ccccc3N(CCN(C)C)C(=O)[C@@H]2OC(C)=O)cc1", "activity change, negative = cytotoxic": "9.86% (inactive)"},
      {"smiles": "c1cnc(N2CCN(Cc3ccc4c(c3)OCO4)CC2)nc1", "activity change, negative = cytotoxic": "12.1% (inactive)"},
      {"smiles": "CN1CCN(CC(=O)N2c3ccccc3C(=O)Nc3cccnc32)CC1", "activity change, negative = cytotoxic": "10.3% [at 4.84 µM] (inactive)"},
      {"smiles": "CN(C)CCOC(=O)COc1ccc(Cl)cc1", "activity change, negative = cytotoxic": "14.3% (inactive)"},
      {"smiles": "Cc1ccc(=O)n(-c2ccccc2)c1", "activity change, negative = cytotoxic": "18.9% (inactive)"},
      {"smiles": "CN/C(=C\\[N+](=O)[O-])NCCSCc1ccc(CN(C)C)o1", "activity change, negative = cytotoxic": "8.24% (inactive)"},
      {"smiles": "CCCN(CCC)C(=O)C(CCC(=O)O)NC(=O)c1ccccc1", "note": "(stereo not given)", "activity change, negative = cytotoxic": "0.973% (inactive)"},
      {"smiles": "CCCOc1ccccc1-c1nc2n[nH]nc2c(=O)[nH]1", "activity change, negative = cytotoxic": "-10.1% (inactive)"},
      {"smiles": "O=C1CC2(CCCC2)CC(=O)N1CCCCN1CCN(c2ncccn2)CC1", "activity change, negative = cytotoxic": "-1.52% (inactive)"},
      {"smiles": "NC(Cc1ccc(Cl)cc1)C(=O)O", "note": "(stereo not given)", "activity change, negative = cytotoxic": "0.0057% [at 0.597 µM] (inactive)"},
      {"smiles": "CC[N+](C)(C)c1cccc(O)c1", "activity change, negative = cytotoxic": "14.2% (inactive)"},
      {"smiles": "CCc1c(C)[nH]c2c1C(=O)C(CN1CCOCC1)CC2", "note": "(stereo not given)", "activity change, negative = cytotoxic": "5.81% (inactive)"},
      {"smiles": "CC1=NS(=O)(=O)c2cc(Cl)ccc2N1", "activity change, negative = cytotoxic": "0.259% (inactive)"},
      {"smiles": "C[N+](C)(C)CCOC(N)=O", "activity change, negative = cytotoxic": "-2.22% (inactive)"},
      {"smiles": "c1ccc2c(c1)CCCC2C1=NCCN1", "note": "(stereo not given)", "activity change, negative = cytotoxic": "3.28% (inactive)"},
      {"smiles": "CN(C)C(=O)Oc1cccc([N+](C)(C)C)c1", "activity change, negative = cytotoxic": "21% (inactive)"},
      {"smiles": "CCN(CC)CC(=O)Nc1c(C)cccc1C", "activity change, negative = cytotoxic": "3.36% (inactive)"},
      {"smiles": "COc1ccc(CN(CCN(C)C)c2ccccn2)cc1", "activity change, negative = cytotoxic": "-14.5% (inactive)"},
      {"smiles": "CCO/C([O-])=N/c1c[n+](N2CCOCC2)no1", "activity change, negative = cytotoxic": "16.8% (inactive)"},
      {"smiles": "CN1C(=O)CC[C@H]1c1cccnc1", "activity change, negative = cytotoxic": "9.53% (inactive)"},
      {"smiles": "Brc1c(NC2=NCCN2)ccc2nccnc12", "activity change, negative = cytotoxic": "1.73% (inactive)"},
      {"smiles": "NC/C=C/C(=O)O", "activity change, negative = cytotoxic": "22% (inactive)"}
    ]},
    {"assay": "qHTS of pediatric cancer cell lines to identify multiple opportunities for drug repurposing: Primary screen for BT-12 cells (AID 1347101);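 further: plate controls were DMSO for no effect and bortezomib positive control for full effect; nearly all actives have a fitted effect of over 25% in size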", "settings": "BT-12 viability, CellTiter-Glo luminescence, 48 h; series mostly up to 57.3 µM; activity change, negative = cytotoxic: at the top concentration", "procedure,_shortened": "as §1", "values": [
      {"smiles": "C[N+](C)(C)CCOC(=O)CCC(=O)OCC[N+](C)(C)C", "activity change, negative = cytotoxic": "12.6% (inactive)"},
      {"smiles": "C[C@]12C=CC(=O)C=C1CC[C@H]1[C@@H]3C[C@@H](O)[C@](O)(C(=O)CO)[C@@]3(C)C[C@H](O)[C@@]12F", "activity change, negative = cytotoxic": "3.34% (inactive)"},
      {"smiles": "CC(=O)OCC1=C(C(=O)O)N2C(=O)[C@@H](NC(=O)Cc3cccs3)[C@H]2SC1", "activity change, negative = cytotoxic": "12.6% (inactive)"},
      {"smiles": "CC(C)NNC(=O)c1ccncc1", "activity change, negative = cytotoxic": "8.01% (inactive)"},
      {"smiles": "CCN(CC)CCNC(=O)c1cc(S(C)(=O)=O)ccc1OC", "activity change, negative = cytotoxic": "12.4% (inactive)"},
      {"smiles": "O=C(O)CN(CCOCCOCCN(CC(=O)O)CC(=O)O)CC(=O)O", "activity change, negative = cytotoxic": "8.07% [at 0.745 µM] (inactive)"},
      {"smiles": "Cc1cccc(C)c1NC(=O)C(C)N", "note": "(stereo not given)", "activity change, negative = cytotoxic": "4.88% (inactive)"},
      {"smiles": "CSc1ccc(C(=O)c2[nH]c(=O)[nH]c2C)cc1", "activity change, negative = cytotoxic": "2.12% (inactive)"},
      {"smiles": "C[N+](C)(C)CCCCCCCCCC[N+](C)(C)C", "activity change, negative = cytotoxic": "-11.6% (inactive)"},
      {"smiles": "Cc1nnc(SCC2=C(C(=O)O)N3C(=O)[C@@H](NC(=O)Cn4cnnn4)[C@H]3SC2)s1", "activity change, negative = cytotoxic": "6.91% (inactive)"},
      {"smiles": "NC(=O)N1c2ccccc2C=Cc2ccccc21", "activity change, negative = cytotoxic": "10.3% (inactive)"},
      {"smiles": "CC(C(=O)O)c1ccc(CC2CCCC2=O)cc1", "note": "(stereo not given)", "activity change, negative = cytotoxic": "4.14% (inactive)"},
      {"smiles": "CCn1ccnc1CC1COc2ccccc2O1", "note": "(stereo not given)", "activity change, negative = cytotoxic": "3.66% (inactive)"},
      {"smiles": "COc1ccc([C@@H]2Sc3ccccc3N(CCN(C)C)C(=O)[C@@H]2OC(C)=O)cc1", "activity change, negative = cytotoxic": "-13% (inactive)"},
      {"smiles": "c1cnc(N2CCN(Cc3ccc4c(c3)OCO4)CC2)nc1", "activity change, negative = cytotoxic": "4.12% (inactive)"},
      {"smiles": "CN1CCN(CC(=O)N2c3ccccc3C(=O)Nc3cccnc32)CC1", "activity change, negative = cytotoxic": "5.59% [at 6.03 µM] (inactive)"},
      {"smiles": "CN(C)CCOC(=O)COc1ccc(Cl)cc1", "activity change, negative = cytotoxic": "16.6% (inactive)"},
      {"smiles": "Cc1ccc(=O)n(-c2ccccc2)c1", "activity change, negative = cytotoxic": "11.9% (inactive)"},
      {"smiles": "CN/C(=C\\[N+](=O)[O-])NCCSCc1ccc(CN(C)C)o1", "activity change, negative = cytotoxic": "-12.6% (inactive)"},
      {"smiles": "CCCN(CCC)C(=O)C(CCC(=O)O)NC(=O)c1ccccc1", "note": "(stereo not given)", "activity change, negative = cytotoxic": "5.22% (inactive)"},
      {"smiles": "CCCOc1ccccc1-c1nc2n[nH]nc2c(=O)[nH]1", "activity change, negative = cytotoxic": "-19.4% (inactive)"},
      {"smiles": "O=C1CC2(CCCC2)CC(=O)N1CCCCN1CCN(c2ncccn2)CC1", "activity change, negative = cytotoxic": "-7.65% (inactive)"},
      {"smiles": "NC(Cc1ccc(Cl)cc1)C(=O)O", "note": "(stereo not given)", "activity change, negative = cytotoxic": "7.02% [at 0.745 µM] (inactive)"},
      {"smiles": "CC[N+](C)(C)c1cccc(O)c1", "activity change, negative = cytotoxic": "15.4% (inactive)"},
      {"smiles": "CCc1c(C)[nH]c2c1C(=O)C(CN1CCOCC1)CC2", "note": "(stereo not given)", "activity change, negative = cytotoxic": "6.58% (inactive)"},
      {"smiles": "CC1=NS(=O)(=O)c2cc(Cl)ccc2N1", "activity change, negative = cytotoxic": "15% (inactive)"},
      {"smiles": "C[N+](C)(C)CCOC(N)=O", "activity change, negative = cytotoxic": "4.86% (inactive)"},
      {"smiles": "c1ccc2c(c1)CCCC2C1=NCCN1", "note": "(stereo not given)", "activity change, negative = cytotoxic": "11.7% (inactive)"},
      {"smiles": "CN(C)C(=O)Oc1cccc([N+](C)(C)C)c1", "activity change, negative = cytotoxic": "13.2% (inactive)"},
      {"smiles": "CCN(CC)CC(=O)Nc1c(C)cccc1C", "activity change, negative = cytotoxic": "6.83% (inactive)"},
      {"smiles": "COc1ccc(CN(CCN(C)C)c2ccccn2)cc1", "activity change, negative = cytotoxic": "-8.05% (inactive)"},
      {"smiles": "CCO/C([O-])=N/c1c[n+](N2CCOCC2)no1", "activity change, negative = cytotoxic": "5.69% (inactive)"},
      {"smiles": "CN1C(=O)CC[C@H]1c1cccnc1", "activity change, negative = cytotoxic": "11.4% (inactive)"},
      {"smiles": "Brc1c(NC2=NCCN2)ccc2nccnc12", "activity change, negative = cytotoxic": "-4.14% (inactive)"},
      {"smiles": "NC/C=C/C(=O)O", "activity change, negative = cytotoxic": "3% (inactive)"}
    ]}
  ]
}
